An excerpt weighted towards active compounds, which were near 19% of everything screened.
HT1080 IDH1KD tx: kills HT-1080 cells with IDH1 knockdown. HT-1080 IDH1 knockdown viability, ATP luminescence, 48 h. Potency, µM (doses to about 46.1 µM), for the others: at the top dose activity, negative = toxicity, most hits filed as cytotoxic. actives 2% (n = 360,000);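 note: potency is the fitted concentration of half-maximal effect; 0% = DMSO wells and -100% = cell-free medium wells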
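In this qHTS, HT-1080 cells depleted of IDH1 are exposed for 48 h at 37 °C to compound titrations. Toxicity is scored from CellTiter-Glo luminescence, with DMSO as full viability and medium alone as none.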
HT1080-NT tox: kills 2HG-producing HT-1080-NT fibrosarcoma cells; actives 1.6% (n = 360,000); AID 686970; HT-1080-NT fibrosarcoma viability, CellTiter-Glo ATP luminescence, 48 h; Potency, µM (highest dose often 46.1 µM), for inactives: at the highest dose activity, negative = less viability, usual class: cytotoxic;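 note: NT is the 2HG producing partner of a matched IDH1 knockdown line; potency is the fitted concentration of half-maximal effect; 0% = DMSO-treated cells and -100% = media-only wells without cells; nearly all actives have a fitted effect of over 55% in size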
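HT-1080-NT; 750 cells/well; 5% FBS RPMI; 48 h compound, 37 degrees C; CellTiter-Glo luminescence; curve fitting and curve-class assignment.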
IL-1B inflam inh: blocks inflammasome-driven IL-1 beta release; THP-1 LPS/ATP IL-1B secretion, AlphaLISA, 16 h; stronger effect = lower value; activity change, % at 57.5 µM; actives 4.7% (n = 360,000); AID 743279; in the data active = activity change below about -50%; inconclusive = mostly about -30% to -49%
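Secreted IL-1B measured by AlphaLISA bead assay after 16 h compound exposure of THP-1 cells; compounds (final up to 57.5 uM) added 1 h before LPS (250 ng/mL) and ATP (1.25 mM) stimulation; lower signal means less secretion.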
TDP1 cell CPT: growth inhibition of DT40 Tdp1-/-;hTDP1 cells with camptothecin (screen for TDP1 inhibitors); AID 686979; Potency, µM (series often up to 46.2 µM), without a hit: at the highest dose activity change, negative = growth inhibition, hits mostly inhibitors; actives 12% (n = 420,000); chicken DT40 Tdp1-/-;hTDP1 cells + 20 nM CPT, ATP luminescence, 48 h; note: potency is the fitted concentration of half-maximal effect; nearly all actives have a fitted effect of over 55% in size
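Chicken DT40 Tdp1-/- cells complemented with human TDP1, 400 cells/well, exposed to compounds plus 20 nM camptothecin for at least 48 h at 37 C; viability read as ATP content by CellTiter-Glo luminescence.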
DT40 TDP1 no CPT: qHTS for Inhibitors of human tyrosyl-DNA phosphodiesterase 1 (TDP1): qHTS in cells in absence of CPT | DT40 Tdp1-/- hTDP1 cells, no CPT, ATP luminescence, 48 h | actives 15% (n = 420,000) | AID 686978, 2013 | Potency, µM (doses to about 46.2 µM), without a hit: top-dose activity change, negative = growth inhibition, most hits filed as inhibitors; note: potency is the fitted concentration of half-maximal effect; nearly all actives have a fitted effect of over 55% in size
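Camptothecin absent (DMSO only). Human TDP1-complemented DT40 knockout cells, 400 cells/well, 37 °C for minimum 48 hr; ATP measured via CellTiter-Glo, 30 min dark incubation, luminescence.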
* hit, by the source's call; ? = inconclusive; . = not tested or not shown. Unless noted, calls come from the whole dose curve; as a rule, active = well fitted curve in the direction sought with a large enough effect; inconclusive = small, poorly fitted or top-dose-only effect, or another doubt; inactive = no such curve, though single readings can be large; an effect the other way counts as inactive or inconclusive. Unless noted, % is set by controls: 0 for no effect and ±100 for the full control effect.

SMILES | HT1080 IDH1KD tx | HT1080-NT tox | IL-1B inflam inh | TDP1 cell CPT | DT40 TDP1 no CPT
O=C(Nc1ccncc1)c1ccc(Cl)cc1 | 3.0% | 6.0% | 15.2 | ? | -25.5%
CC(C)Cn1c(N)c(C(=O)COC(=O)c2ccc(Br)cc2)c(=O)n(C)c1=O | -23.3% | -12.3% | ? | ? | 23.1µM*
COc1ccc(/C=C(\C#N)c2nc(-c3cc(Cl)ccc3OC)cs2)cc1 | . | . | . | -15.7% | -17.4%
O=C(NCc1ccc2c(c1)OCO2)C1CC(=O)N(c2ccc(Cl)cc2)C1 (stereo not given) | -0.3% | 2.0% | 18.7 | 9.9% | -13.3%
Cc1cc2nc(-c3ccccc3)c(Cc3cccc(Cl)c3)n2c(C)c1Br | -8.9% | 0.5% | 23.9 | ? | 25.9µM*
COc1cccc(OC)c1C(=O)Nc1ccc(Br)c(C(=O)c2ccccc2)c1 | -2.1% | -28.6% | -4.6 | ? | 16.4µM*
CCc1ccc(CNCc2ccc(OCC(O)CN(C)Cc3ccccc3)cc2)nc1 (stereo not given) | ? | ? | -59.7* | 16.4µM* | 23.1µM*
COc1ccc(N=Nc2ccc(N)nc2N)cc1 | 18.0% | ? | -17.2 | -21.2% | -25.4%
COCCNC(=O)c1nn(-c2ccc(C)cc2)c(=O)n(C)c1=O | . | . | . | -7.5% | -13.3%
CCOC(OCC)c1cc2ccccc2cn1 | 5.1% | 17.1% | 34.2 | -18.3% | -14.5%
CC(C)(C)OC(=O)C[C@H]1C/C=C\C[C@@H](CC(=O)NCCO)C(=O)NC[C@@H](c2ccccc2)OC1=O | -0.6% | 1.5% | -2.2 | -15.4% | -0.9%
Cn1ccc2c(N3CCCCCCC3)cc3c(c21)C1CCC3O1 (stereo not given) | ? | ? | -7.9 | ? | 20.6µM*
CC1CN(C(=S)Nc2cccc([N+](=O)[O-])c2)CC(C)O1 (stereo not given) | 5.3% | -2.2% | 0.0 | 2.5% | 0.8%
O=C(CCSc1ccc(Cl)cc1)N1CCN(c2ncccn2)CC1 | -2.7% | -1.0% | -13.4 | 13µM* | ?
O=C(Nc1ccc(S(=O)(=O)N2CCCC2)cc1)C1CC(=O)N(CCc2ccccc2)C1 (stereo not given) | -10.6% | -6.1% | -5.8 | ? | ?
COc1cccc(C(O)c2nc(-c3cncnc3)cs2)c1 (stereo not given) | 0.0% | 2.7% | -18.1 | -28.4% | -13.8%
Cn1c(=O)c2c(ncn2CC(=O)N/N=C/C(Br)=C/c2ccccc2)n(C)c1=O | -1.9% | -0.9% | -18.7 | 2.31µM* | 3.66µM*
COc1cccc(NC(=O)CN(C)C(C)C(=O)N2CCCCC2)c1 (stereo not given) | 15.5% | -1.1% | 8.8 | -24.7% | -11.6%
Cc1ccc[n+](CC(=O)c2ccc(-c3ccccc3)cc2)c1 | 0.2% | 3.0% | 16.3 | -0.7% | 1.7%
COc1cc(OC)cc(C(=O)Nc2ccccc2-c2nnn(CC(N)=O)n2)c1 | ? | 19.4% | -20.4 | 2.6% | -8.6%
Cc1ccc2c(c1)nnn2C1CCN(CC(=O)Nc2ccccc2N2CCOCC2)CC1 | ? | ? | -52.9* | 18.4µM* | 23.1µM*
N#Cc1c(NC(=O)CCC(=O)O)sc2c1CCCCC2 | 15.0% | 3.2% | -5.8 | 13.4% | -0.1%
CC(C)CCn1c(O)c(N=NC(=O)c2ccco2)c2ccccc21 | 6.5% | 16.5% | -6.9 | -18.9% | ?
CCc1nc2c(OCc3ccc(C(F)(F)F)cc3)cccn2c1N(C)C(C)=O | 4.6% | 13.8% | -9.1 | ? | ?
Oc1oc(-c2ccccc2)nc1C=Nc1ccccc1 | 22.6% | 11.5% | -54.8* | -10.1% | -13.1%
SMILES | HT1080 IDH1KD tx | HT1080-NT tox | IL-1B inflam inh | TDP1 cell CPT | DT40 TDP1 no CPT
Cc1ccc(S(=O)(=O)N(C)C[C@@H]2OCc3cnnn3CCCC(=O)N([C@H](C)CO)C[C@@H]2C)cc1 | -1.5% | 1.8% | 14.6 | -15.6% | -21.8%
O=S(=O)(CCSc1nc2ccccc2s1)c1nc2ccccc2s1 | 20.6µM* | 20.6µM* | -100.0* | 6.51µM* | 3.66µM*
Cc1cc(C(=O)COc2ccccc2Cl)c(C)n1-c1ccc2c(c1)OCO2 | -16.2% | -6.2% | -9.8 | ? | 6.51µM*
COc1ccccc1N1CCN(c2ccc3cc(S(=O)(=O)N4CCCCC4)ccc3n2)CC1 | -18.7% | -17.7% | 30.4 | 13µM* | 7.31µM*
CCCCn1c(SCC(=O)Nc2cc(C(F)(F)F)cc(C(F)(F)F)c2)nnc1C(CC)N(C)C (stereo not given) | -22.7% | -25.1% | -9.2 | 23.1µM* | 20.6µM*
COc1ccc(C(=O)C2CCCN(Cc3ccc4nonc4c3)C2)c(OC)c1 (stereo not given) | -26.3% | -15.0% | -68.6* | 11.6µM* | ?
C=CCNCC(=O)Nc1sc2c(c1C(=O)Nc1ccc(OC)cc1OC)CCC2 | 10.9% | 10.4% | -24.4 | ? | ?
CCOc1ccc(NC(=O)c2ccc(N3CC4CC(C3)c3cccc(=O)n3C4)c(NC(=O)c3cccnc3)c2)cc1 (stereo not given) | 0.5% | -0.2% | -17.8 | -18.3% | -10.7%
CCOc1ccccc1NC(=O)C1CCCCN1S(=O)(=O)c1ccc(F)cc1 (stereo not given) | 12.4% | -6.2% | 32.6 | -28.1% | 20.6µM*
Cc1ccc(S(=O)(=O)N2CCC(C(=O)OCCOc3ccccc3)CC2)cc1C | 5.2% | 2.3% | 8.7 | -8.6% | 0.184µM*
C=C1C(=O)C23CCC4C(C)(C(=O)OC)CCCC4(C)C2CCC1(O)C3 (stereo not given) | 2.31µM* | 9.2µM* | -103.5* | 0.651µM* | 0.517µM*
Cc1cccc(N(CC(=O)Nc2cccnc2)S(C)(=O)=O)c1 | -2.5% | 9.4% | 0.6 | -1.6% | -0.4%
Cc1ccccc1-c1csc(C(O)c2ccc(F)c(F)c2)n1 (stereo not given) | -14.5% | ? | -26.5 | ? | ?
CC#CC[N+](C)(C)CCCCCCCC | -10.0% | -2.1% | -2.4 | 11.6µM* | 9.2µM*
CCCCCCCC/C=C\CCCCCCCC(=O)OC[C@@H](O)[C@H]1OC[C@H](O)[C@H]1O | . | . | . | 1.9% | 2.6%
Cc1ccccc1NC(=O)CN1C(=O)C2C3CC(C(Br)C3Br)C2C1=O (stereo not given) | -16.7% | -21.4% | -2.6 | ? | 16.4µM*
Cc1ccc(S(=O)(=O)N2CCCC2CNC(=O)c2ccc(F)c(F)c2)cc1 (stereo not given) | -2.9% | 6.5% | -5.7 | ? | 18.4µM*
O=C(Nc1ccc2c(c1)C(=O)NC2=O)c1cccc(Cl)c1 | -0.5% | -0.5% | 19.5 | 0.2% | -9.8%
Cc1ccc(C)c(Nc2cc(C(=O)NC3CCCCC3)c3ccccc3n2)c1 | . | . | . | -23.6% | -29.2%
O=C1/C(=C\c2cccc(O)c2O)SC(=S)N1Cc1ccccc1 | ? | ? | -97.6* | ? | 23.1µM*
CN(C)c1ccc(/C=C/C(=O)c2ccc3c(c2)OCO3)cc1 | -14.3% | ? | -91.7* | 23.1µM* | 16.4µM*
COc1cc(OC)c(C(=O)OCC(=O)Nc2cccc(S(=O)(=O)NC3=NCCCCC3)c2)cc1OC | 7.6% | -7.3% | 2.4 | ? | ?
